These results are taken from ChEMBL document CHEMBL1157539, “Thousands of chemical starting points for antimalarial lead identification” (Nature, 2010).

What all share (type): functional
Test [1] has as its system Plasmodium falciparum. Put plainly: GSK_TCMDC: Inhibition of Plasmodium falciparum 3D7 in whole red blood cells, using parasite LDH activity as an index of growth. Test compounds present at 2uM.
The subject of test [2] is Plasmodium falciparum. Put plainly: GSK_TCMDC: Inhibition of Plasmodium falciparum Dd2 in whole red blood cells, using parasite LDH activity as an index of growth. Test compounds present at 2uM.
Another test concerns HepG2. As to the kind of experiment: GSK_TCMDC: Percent inhibition of human HepG2 cell line. Test compounds present at 10uM.

The term Inhibition denotes the relative decrease from the control value, in per cent. Read a low Inhibition as little suppression. For `O=C(c1ccccc1NN=C1C(=O)N(c2ccccc2)N=C1c1ccccc1)N1CCOCC1`, the results for the Inhibition in the test on Plasmodium falciparum [1], in the test on Plasmodium falciparum [2] and with HepG2 were 97%, 2% and 0%, respectively.

As to `CS(=O)(=O)c1cccc(-c2ccc3oc(C(N)=O)c(NC(=O)c4cccs4)c3c2)c1`, the Inhibition worked out at 86% in the test with Plasmodium falciparum [1], 77% in the test with Plasmodium falciparum [2] and 11% in the test on HepG2.

Turning to `Cc1noc(-c2ccc(O)cc2O)c1-c1ccc2c(c1)OCCCO2`, the Inhibition was determined as 100% with Plasmodium falciparum [1], 99% with Plasmodium falciparum [2] and 8% with HepG2.

On to `Cc1ccc(NC(=O)c2cccc(N3CCN(c4ccncc4)CC3)c2)cc1F.O=C(O)C(F)(F)F`, for which the Inhibition amounted to 100% with Plasmodium falciparum [1], 72% with Plasmodium falciparum [2] and 43% in the test with HepG2.

For `CCn1c(C)cc(C=C2SC(=Nc3ccccc3)NC2=O)c1C`, the Inhibition is given as 90% in the test with Plasmodium falciparum [1], 87% in the test with Plasmodium falciparum [2] and 27% with HepG2.

On to `O=C(c1ccc(OCCn2ccnc2)cc1)N1CCC(c2ccc(Br)cc2)C1` (stereo unspecified), for which the Inhibition is 100% in the test on Plasmodium falciparum [1], 99% in the test on Plasmodium falciparum [2] and 49% with HepG2.

With `Cc1ccc2c(OCCN3CCC(Cc4cc5c(cc4F)OCC(=O)N5)CC3)cc(F)cc2n1.Cl`, the values for the Inhibition with Plasmodium falciparum [1], in the test on Plasmodium falciparum [2] and in the test on HepG2 were 100%, 71% and 27%, respectively.

Turning to `COC(=O)c1cccc(CNCc2cccc(-c3cccc(-c4nc5cccc(C)c5[nH]4)c3)c2)c1.O=C(O)C(F)(F)F`, the Inhibition in the test on Plasmodium falciparum [1] was 100%; with Plasmodium falciparum [2], 47%; in the test on HepG2, 0%.

With `CCN(CC)CCCC(C)Nc1ccnc2ccc(-c3ccccc3)cc12` (stereo unspecified), the Inhibition with Plasmodium falciparum [1] is 98%; in the test on Plasmodium falciparum [2] it was 21%; with HepG2, 0%.

Turning to `O=C(Cn1c(=O)cnc2ccccc21)Nc1cccc(C(=O)Nc2cccc(C(F)(F)F)c2)c1`, the values for the Inhibition with Plasmodium falciparum [1], in the test on Plasmodium falciparum [2] and in the test with HepG2 were 90%, 66% and 0%, respectively.

With `Cc1cc(N[C@@H](Cc2ccccc2)C(=O)NCc2cccc(F)c2)nc(NCC2CCCCC2)n1.O=C(O)C(F)(F)F`, the figures for the Inhibition in the test with Plasmodium falciparum [1], with Plasmodium falciparum [2] and in the test on HepG2 were 100%, 42% and 43%, respectively.

As for `COC(=O)c1ccc(CCCNCC(O)c2cccc(C(F)(F)F)c2)cc1` (stereo unspecified), the Inhibition in the test on Plasmodium falciparum [1] was 97%; in the test with Plasmodium falciparum [2] it was 88%; in the test on HepG2 it was 0%.

Turning to `CCOC(=O)NCCSC(C)(C)[C@H](NC(=O)[C@H](Cc1cc2ccccc2s1)[C@H](CC)N(O)C=O)C(=O)Nc1nccs1`, the Inhibition in the test with Plasmodium falciparum [1] is given as 98%; in the test with Plasmodium falciparum [2], 98%; in the test with HepG2, 11%.

Turning to `O=C(O)C[C@H](NC(=O)[C@@H]1CCCN1C(=O)c1cccc(-c2ccc(Cl)c(Cl)c2)c1)C(=O)O`, the Inhibition with Plasmodium falciparum [1] amounted to 84%; with Plasmodium falciparum [2] it was 0%; in the test on HepG2, 0%.

As for `COc1c(C2CCN(CCCCNC(=O)c3cc(-c4ccc(Cl)cc4)[nH]c3C)CC2)ccc2c1CCCC2`, the Inhibition came to 100% in the test with Plasmodium falciparum [1], 91% in the test on Plasmodium falciparum [2] and 53% in the test with HepG2.

Take `O=C(CC1CCCC1)N(Cc1ccc(-c2ccc(CNC3Cc4ccccc4C3)cc2)cc1)CC1CCCCN1.O=C(O)C(F)(F)F` (stereo unspecified): the Inhibition came out at 88% in the test on Plasmodium falciparum [1], 86% with Plasmodium falciparum [2] and 41% with HepG2.

As to `COc1ccc(Cl)cc1N1CCN(CCCNC(=O)c2ccc(-c3nc4cc(Cl)c(F)cc4[nH]3)c(F)c2)CC1`, the figures for the Inhibition in the test with Plasmodium falciparum [1], with Plasmodium falciparum [2] and in the test on HepG2 were 100%, 91% and 21%, respectively.

As for `Cc1cccc2nc(-c3cccc(-c4ccc(NC(=O)Cc5ccon5)cc4)c3)[nH]c12`, the figures for the Inhibition in the test with Plasmodium falciparum [1], in the test on Plasmodium falciparum [2] and in the test with HepG2 were 87%, 38% and 34%, respectively.

For `CN1CCCC1CCNCc1ccc(-c2ccc(CNCCc3ccccc3)cn2)cc1.O=C(O)C(F)(F)F` (stereo unspecified), the Inhibition in the test with Plasmodium falciparum [1] stood at 100%; with Plasmodium falciparum [2], 99%; in the test on HepG2 it was 25%.

Take `O=C(Nc1cccc(CN2CCCN(Cc3ncc[nH]3)CC2)c1)c1ccc2ccccc2c1.O=C(O)C(F)(F)F`: the Inhibition in the test on Plasmodium falciparum [1] turned out to be 100%; in the test on Plasmodium falciparum [2] it was 2%; in the test with HepG2, 13%.

Take `O=C(c1ccc(Br)o1)N1N=C(c2cccs2)CC1c1ccc(Br)cc1` (stereo unspecified): the Inhibition in the test with Plasmodium falciparum [1] was 96%; in the test with Plasmodium falciparum [2], 45%; in the test with HepG2, 5%.

In the case of `Cc1ccccc1C1CCN(C2CCC(NC(=O)c3ccc4c(c3)-c3nocc3C(C)O4)CC2)CC1` (stereo unspecified), the Inhibition with Plasmodium falciparum [1] is 88%; in the test on Plasmodium falciparum [2], 37%; with HepG2 it was 68%.

For the compound `COc1ccc(NS(=O)(=O)c2ccc(C(=O)Nc3ccc(OC(F)(F)F)cc3)cc2)cc1N1CCN(CC2CC2)CC1.O=C(O)C(F)(F)F`, the Inhibition with Plasmodium falciparum [1] is 89%; in the test on Plasmodium falciparum [2], 0%; with HepG2, 18%.

As for `COc1ccc(NC(=O)c2ccc(NC(=O)c3ccc(Cl)cc3)cc2)cc1N1CCN(C)CC1`, the Inhibition with Plasmodium falciparum [1] is on record as 98%; with Plasmodium falciparum [2] it was 40%; with HepG2 it was 23%.

Consider `CCNC(=O)Nc1cccc(-c2cccc(-c3nc4cc(C(F)(F)F)ccc4[nH]3)c2)c1`, for which the Inhibition in the test on Plasmodium falciparum [1] was determined as 91%; with Plasmodium falciparum [2] it was 32%; in the test on HepG2, 50%.

In the case of `O=C([C@H]1CCCCN1c1ccc([N+](=O)[O-])c2ccccc12)N1CCN(c2ncccn2)CC1`, the Inhibition in the test with Plasmodium falciparum [1] was 97%; with Plasmodium falciparum [2], 5%; in the test on HepG2, 50%.

For the compound `CS(=O)(=O)NCCCNCc1ccc(-c2ccc(-c3nc4cc(C(F)(F)F)ccc4[nH]3)cc2)cc1.O=C(O)C(F)(F)F`, the Inhibition with Plasmodium falciparum [1] came out at 100%; in the test with Plasmodium falciparum [2], 83%; with HepG2, 25%.
